Records with an inconclusive call do not appear. Activity calls are given as the source filed them. Unless noted, the call rests on the fitted dose curve.

Assay [1] in a line: Nuclear factor erythroid 2-related factor 2/antioxidant responsive element (Nrf2/ARE) small molecule agonists: luciferase reporter gene qHTS assay in human keratinocytes (AID 1919969; further: nearly all actives have a fitted effect of over 35% in size; further: potency means the concentration at half of the fitted maximal effect). (In general: A reporter such as luciferase makes a cellular process visible.)
The target in assay [2] is KiSS-1 receptor (Homo sapiens) (UniProt Q969F8). In words: Human kisspeptin (KISS1R) small molecule agonists, calcium flux assay in KISS1R-HEK293 cells (AID 1920064; active means well fitted activation curve with a large enough effect in the repeat runs). In short, it runs like this:
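HEK293 cells stably expressing human KISS1R were loaded with calcium dye for 1 h at 37 C, then given compound; fluorescence (Ex/Em 480/540) was read kinetically for 3 min. Fifteen concentrations, triplicate.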
On the technique in general: Calcium assays in cells follow changes in intracellular calcium, usually with a dye or a luminescent sensor.

The nature of assay [3]: G protein-coupled receptor (GPCR) small molecule agonists, calcium flux assay: HEK293 wild type cell line counter screen (AID 1920065). Summed up: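 Wild-type HEK293 cells plated 18 h, loaded with calcium dye 1 h at 37 C, then compounds added in agonist mode (ATP as positive control). Kinetic fluorescence Ex/Em 480/540 recorded 3 min at 1 sec intervals; 15 concentrations, triplicate.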

Assay [4] can be described thus: p53 small molecule agonists, cell-based qHTS assay with human liver microsomes: qHTS cell viability counter screen (AID 1963579). Further: nearly all actives have a fitted effect of over 45% in size. In short, it runs like this:
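After the 460/530 nm beta-lactamase read, CellTiter-Glo was added to the same wells and luminescence measured after 30 min at room temperature, giving viability of p53RE-bla cells treated 16 h with compounds plus microsomes and NADPH.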
On the technique in general: qHTS replaces the single test concentration by a dilution series.

Assay [5] can be described thus: p53 small molecule agonists, cell-based qHTS assay with rat liver microsomes: qHTS cell viability counter screen (AID 1963580). Further: nearly all actives have a fitted effect of over 45% in size. Summed up:
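Intracellular ATP, by CellTiter-Glo luminescence, defines viability. HCT-116 p53RE-bla cells, 4,000 per well, were compound-treated in the presence of rat liver microsomes and NADPH for 16 h at 37 C.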

Assay [6] is described as follows: p53 small molecule agonists, cell-based qHTS assay: qHTS cell viability counter screen (AID 1963581). Further: nearly all actives have a fitted effect of over 45% in size. In short, it runs like this: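 p53RE-bla HCT-116 cells, compounds added 5 h after plating and incubated 16 h at 37 C. Cytotoxicity measured in the same wells as intracellular ATP by CellTiter-Glo luminescence after 30 min at room temperature.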
The target in assay [7] is 5-hydroxytryptamine receptor 2A (Homo sapiens) (UniProt P28223). Put plainly: 5-hydroxytryptamine receptor 2A (HTR2A) small molecule agonists, cell-based qHTS assay (AID 1963587). Further: nearly all actives have a fitted effect of over 30% in size. Further: potency means the concentration at half of the fitted maximal effect. Summed up: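 Kinetic calcium-flux fluorescence (2 min, 1 sec intervals) after compound addition in agonist mode. HTR2A-CHO cells were cultured 18 h, then dye-loaded 1 h at 37 C.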
For assay [8], the target named is Muscarinic acetylcholine receptor M1 (Homo sapiens) (UniProt P11229). In words: Cholinergic receptor muscarinic 1 (CHRM1) small molecule antagonists, cell-based qHTS assay (AID 1963588). Further: nearly all actives have a fitted effect of over 40% in size. Summed up:
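CHRM1-CHO calcium-flux assay, antagonist mode. Cells were seeded 18 h, dye-loaded 1 h at 37 C and given compound for 5 min at RT, then acetylcholine was added at 50nM. FDSS fluorescence was read 3 min; 15 concentrations, three runs.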

The target is the same in assay [9]. Put plainly: Cholinergic receptor muscarinic 1 (CHRM1) small molecule agonists, cell-based qHTS assay (AID 1963589). Further: nearly all actives have a fitted effect of over 35% in size. Further: potency means the concentration at half of the fitted maximal effect. Summed up:
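CHO cells stably expressing human CHRM1 were loaded with calcium dye for 1 h at 37 C, then compound was added in agonist mode. Intracellular calcium fluorescence was followed kinetically at 1 s intervals. Fifteen concentrations were tested in three independent runs.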

Assay [10] in a line: cAMP Responsive Elements (CRE) small molecule agonists, cell-based qHTS assay (AID 1963590). Summed up: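 CRE-bla HEK 293T cells, 2,000/well in DMEM with 10% dialyzed FBS and 25 mM HEPES, pre-incubated 18 h at 37 C, then exposed to compound 3 h at 37 C. Beta-lactamase reporter read with LiveBLAzer B/G FRET substrate after 2 h at room temperature.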
The nature of assay [11]: cAMP Responsive Elements (CRE) small molecule antagonists, cell-based qHTS assay (AID 1963591; active means well fitted inhibition curve with a large enough effect in the signal ratio in the repeat runs, not every such curve was filed as active; the % refers to the signal ratio). In short, it runs like this: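 CRE-bla HEK293T cells plated 18 h, then given compound plus NKH477 at 0.25 uM final for 3 h at 37C. Beta-lactamase reporter read with LiveBLAzer B/G FRET substrate after 2 h at room temperature.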
Assay [12] addresses Beta-2 adrenergic receptor (Homo sapiens) (UniProt P07550). Put plainly: Adrenergic beta2 receptor (ADRB2) small molecule antagonists, cell-based qHTS assay (AID 1963592). Further: nearly all actives have a fitted effect of over 50% in size. Further: potency means the concentration at half of the fitted maximal effect. Summed up: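 Cells (CHO, stable ADRB2 overexpression) incubated 18-20hr at 37C; compounds added from DMSO; agonist mix (1nM isoproterenol, 100uM IBMX, 25uM Ro-20-1724) added; 0.5hr RT; d2-cAMP and anti-cAMP-cryptate added; 1hr RT; 665/615 nm read.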

The target of assay [13] is D(2) dopamine receptor (Homo sapiens) (UniProt P14416). Put plainly: Dopamine D2 receptor (DRD2) small molecule agonists, cell-based qHTS assay (AID 1963594). Further: nearly all actives have a fitted effect of over 35% in size. Further: potency means the concentration at half of the fitted maximal effect. Summed up:
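cAMP accumulation in DRD2-HEK293 cells measured by HTRF after 1 h detection; compounds added 10 min before NKH477 (200nM […]) forskolin-analogue stimulation, 30 min at room temperature, with Ro20-1724 present at 0.1 mM final.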

For assay [14] the target is unchanged. Put plainly: Dopamine D2 receptor (DRD2) small molecule antagonists, cell-based qHTS assay (AID 1963595; active means well fitted inhibition curve with a large enough effect in the signal ratio in the repeat runs, with a control signal flat; the % refers to the signal ratio). In short, it runs like this:
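HEK293 cells stably expressing DRD2, preincubated with 0.1 mM Ro20-1724 and compounds 10 min, were stimulated with 200 nM NKH477 plus 12 nM quinpirole for 30 min at room temperature; cAMP measured by HTRF (665/620 nm).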

The target of assay [15] is Gonadotropin-releasing hormone receptor (Homo sapiens) (UniProt P30968). Put plainly: Human gonadotropin-releasing hormone receptor (GnRHR) small molecule agonists, calcium flux assay in GnRHR-HEK293 cells (AID 1920063). Further: nearly all actives have a fitted effect of over 35% in size. Further: potency means the concentration at half of the fitted maximal effect. Summed up: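 HEK293 cells stably expressing human GnRHR were dye-loaded for 1 h at 37 C. Compound was added in agonist mode and fluorescence (Ex/Em 480/540) recorded kinetically for 3 min. Fifteen concentrations, triplicates.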

Assay [16] has as its target 5-hydroxytryptamine receptor 2A (Homo sapiens) (UniProt P28223). In words: 5-hydroxytryptamine receptor 2A (HTR2A) small molecule antagonists, cell-based qHTS assay (AID 1963586). Further: nearly all actives have a fitted effect of over 45% in size. In short, it runs like this:
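Antagonist-mode intracellular calcium assay: DOI (4 nM) added after 5 min compound pre-incubation at room temperature to dye-loaded HTR2A-CHO cells. Fluorescence followed for 3 min, sampled every second.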

Assay [17] can be described thus: p53 small molecule agonists, cell-based qHTS assay with human liver microsomes (AID 1963577).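 Further: p53 response element beta-lactamase reporter cells with liver microsomes plus NADPH.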 In short, it runs like this:
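Steps: plate p53RE-bla cells, incubate 5 h at 37 C; add compound in DMSO; add microsomes (0.5 mg/mL final) and NADPH (0.5 mg/mL final); incubate 16 h at 37 C; add LiveBLAzer, 2 h RT; read fluorescence.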

Assay [18] can be described thus: p53 small molecule agonists, cell-based qHTS assay with rat liver microsomes (AID 1963578). In short, it runs like this: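 Metabolic activation is supplied by rat liver microsomes with NADPH (each 0.5 mg/mL final). p53RE-bla cells incubate with compound 16 h at 37 C; reporter activity is measured by LiveBLAzer fluorescence.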
Assay [19] can be described thus: p53 small molecule agonists, cell-based qHTS assay (AID 1963582; active means well fitted activation curve with a large enough effect in the signal ratio in the repeat runs, not every such curve was filed as active; the % refers to the signal ratio). Summed up: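 p53RE-bla reporter cells, compounds added in DMSO after 5 h plating, incubated 16 h at 37 C. Beta-lactamase read via 2 h room-temperature LiveBLAzer B/G FRET substrate, fluorescence intensity.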
For assay [20], the target named is Beta-2 adrenergic receptor (Homo sapiens) (UniProt P07550). In words: Adrenergic beta2 receptor (ADRB2) small molecule agonists, cell-based qHTS assay (AID 1963593).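 Further: CHO cells stably overexpressing human ADRB2.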 Summed up: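 CHO cells stably over-expressing ADRB2 were plated overnight at 37C, then dosed with compounds plus a stimulation mix containing 100uM IBMX and 25uM Ro-20-1724 for 0.5hr at room temperature. cAMP was measured by HTRF competition, 1hr.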
Beta-2 adrenergic receptor (Homo sapiens), sequence (P07550 whole entry, looked up): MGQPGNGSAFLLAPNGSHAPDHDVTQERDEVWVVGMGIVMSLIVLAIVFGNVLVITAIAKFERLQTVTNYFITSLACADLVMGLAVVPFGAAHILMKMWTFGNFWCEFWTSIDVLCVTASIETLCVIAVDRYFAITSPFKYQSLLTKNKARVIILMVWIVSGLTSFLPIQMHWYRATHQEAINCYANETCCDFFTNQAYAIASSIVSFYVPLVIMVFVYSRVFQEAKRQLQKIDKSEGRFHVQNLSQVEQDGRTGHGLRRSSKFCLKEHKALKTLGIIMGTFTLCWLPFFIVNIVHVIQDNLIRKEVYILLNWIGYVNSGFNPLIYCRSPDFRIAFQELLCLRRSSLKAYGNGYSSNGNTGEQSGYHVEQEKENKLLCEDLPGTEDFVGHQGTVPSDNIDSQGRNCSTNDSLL

Muscarinic acetylcholine receptor M1 (Homo sapiens), sequence (P11229 whole entry, looked up): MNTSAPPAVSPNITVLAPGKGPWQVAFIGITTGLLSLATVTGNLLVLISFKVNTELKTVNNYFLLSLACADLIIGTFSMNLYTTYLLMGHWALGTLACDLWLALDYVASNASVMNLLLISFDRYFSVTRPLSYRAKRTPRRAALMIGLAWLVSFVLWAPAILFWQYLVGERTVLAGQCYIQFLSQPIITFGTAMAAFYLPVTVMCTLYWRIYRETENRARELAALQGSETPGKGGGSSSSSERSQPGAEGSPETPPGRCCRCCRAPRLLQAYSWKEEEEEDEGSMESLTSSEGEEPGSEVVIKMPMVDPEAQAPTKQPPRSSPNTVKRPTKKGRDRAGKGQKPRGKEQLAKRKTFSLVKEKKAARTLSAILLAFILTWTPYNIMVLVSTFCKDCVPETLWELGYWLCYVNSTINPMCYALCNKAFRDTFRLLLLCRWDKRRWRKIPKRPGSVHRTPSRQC
5-hydroxytryptamine receptor 2A (Homo sapiens), sequence (P28223 whole entry, looked up): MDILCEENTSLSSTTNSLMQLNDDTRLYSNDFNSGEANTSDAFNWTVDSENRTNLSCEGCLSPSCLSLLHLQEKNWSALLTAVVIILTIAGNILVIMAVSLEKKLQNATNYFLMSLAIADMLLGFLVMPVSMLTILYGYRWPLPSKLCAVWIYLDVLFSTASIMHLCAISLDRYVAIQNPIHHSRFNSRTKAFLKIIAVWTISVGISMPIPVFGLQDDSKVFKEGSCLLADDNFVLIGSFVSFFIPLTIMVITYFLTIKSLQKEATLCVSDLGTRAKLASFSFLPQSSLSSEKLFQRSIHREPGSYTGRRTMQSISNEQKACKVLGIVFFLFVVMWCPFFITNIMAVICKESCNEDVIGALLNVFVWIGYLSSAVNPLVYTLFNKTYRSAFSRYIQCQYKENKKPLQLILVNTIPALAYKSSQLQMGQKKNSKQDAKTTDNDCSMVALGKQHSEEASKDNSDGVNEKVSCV
D(2) dopamine receptor (Homo sapiens), sequence (P14416 whole entry, looked up): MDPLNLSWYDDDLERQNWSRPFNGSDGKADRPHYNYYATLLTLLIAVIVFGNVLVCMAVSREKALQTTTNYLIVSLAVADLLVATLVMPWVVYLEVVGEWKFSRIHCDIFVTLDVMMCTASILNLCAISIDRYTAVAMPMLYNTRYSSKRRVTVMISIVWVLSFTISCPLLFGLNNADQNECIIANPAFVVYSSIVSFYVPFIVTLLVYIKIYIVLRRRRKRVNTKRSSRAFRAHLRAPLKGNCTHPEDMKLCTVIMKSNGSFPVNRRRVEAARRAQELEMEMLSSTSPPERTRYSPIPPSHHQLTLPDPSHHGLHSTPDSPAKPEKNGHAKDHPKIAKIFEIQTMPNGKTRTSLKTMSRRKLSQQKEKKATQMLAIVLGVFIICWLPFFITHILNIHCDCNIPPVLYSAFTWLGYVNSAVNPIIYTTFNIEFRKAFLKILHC
KiSS-1 receptor (Homo sapiens), sequence (Q969F8 whole entry, looked up): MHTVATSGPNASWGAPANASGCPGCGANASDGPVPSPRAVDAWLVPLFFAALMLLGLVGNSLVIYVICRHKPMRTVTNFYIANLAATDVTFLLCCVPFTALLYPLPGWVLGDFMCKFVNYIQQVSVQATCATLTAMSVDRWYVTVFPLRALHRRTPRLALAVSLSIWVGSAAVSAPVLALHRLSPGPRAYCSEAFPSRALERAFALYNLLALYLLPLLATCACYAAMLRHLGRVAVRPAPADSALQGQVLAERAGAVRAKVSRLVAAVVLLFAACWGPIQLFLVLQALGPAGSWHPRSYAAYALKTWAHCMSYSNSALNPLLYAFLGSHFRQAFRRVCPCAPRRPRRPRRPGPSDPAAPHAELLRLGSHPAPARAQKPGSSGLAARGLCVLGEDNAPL
Gonadotropin-releasing hormone receptor (Homo sapiens), sequence (P30968 whole entry, looked up): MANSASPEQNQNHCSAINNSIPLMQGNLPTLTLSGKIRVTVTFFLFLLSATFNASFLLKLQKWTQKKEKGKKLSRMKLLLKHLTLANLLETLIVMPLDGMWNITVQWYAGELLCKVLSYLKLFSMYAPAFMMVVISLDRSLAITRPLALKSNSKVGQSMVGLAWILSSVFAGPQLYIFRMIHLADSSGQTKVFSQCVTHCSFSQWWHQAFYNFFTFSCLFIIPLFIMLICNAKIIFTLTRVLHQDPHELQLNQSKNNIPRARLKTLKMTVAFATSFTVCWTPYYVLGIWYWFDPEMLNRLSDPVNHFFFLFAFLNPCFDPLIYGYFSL

With `CCOP(=O)(O)C(N)=O`, the Potency entry in assay [1], in assay [2], in [3], in assay [4], in assay [5] and in assay [6] was “inactive” throughout. Also, the Potency result in assay [7], in assay [8], in [9], in assay [10], in [11] and in assay [12] was “inactive” each time. Besides, the Potency entry in [13] and in [14] was “inactive” throughout.
For the molecule `Oc1ccc([C@H]2CNCc3c2ccc(O)c3O)cc1O`, the Potency entry in [1], in [2], in assay [3], in assay [4], in [6] and in assay [8] was “inactive” each time. In addition, the Potency result in assay [9], in [10], in assay [11] and in assay [14] was “inactive” each time. In addition, the results for the Potency in assay [7] and in [13] were 9.52 µM (active) and 17.4 µM (active), respectively.
Take `O=C(O)c1cccc(Cl)c1`: the Potency entry in assay [1], in [15], in assay [3], in assay [4], in [5] and in [6] was “inactive” throughout. Moreover, the Potency result in [16], in assay [7], in [9], in [10], in assay [11] and in assay [12] was “inactive” each time. The Potency entry in assay [13] was “inactive”.
Regarding `Oc1cccc(Cl)c1Cl`, the Potency result in assay [1], in [15], in assay [2], in assay [17], in assay [18] and in [4] was “inactive” each time. In addition, the Potency result in assay [6], in assay [19], in assay [16], in [7], in [8] and in [9] was “inactive” in each case. Further, the Potency entry in assay [12], in assay [13] and in assay [14] was “inactive” each time.
As for `COc1cc(OC)c(OC)cc1C=O`, the Potency entry in assay [1], in assay [3], in [4], in [19], in [16] and in assay [8] was “inactive” each time.
`O=C(c1ccccc1)C(Cl)Cl`: the Potency in [1] is 27.3 µM (active). The Potency entry in [2], in [3], in [17], in assay [18], in assay [4] and in assay [6] was “inactive” throughout. In addition, the Potency result in [16], in [8], in [10], in [12] and in assay [14] was “inactive” in each case.
Consider `O=C1NCN(c2ccccc2)C12CCN(CCCOc1ccc(F)cc1)CC2`, for which the Potency result in [1], in assay [17], in assay [18], in assay [5] and in assay [10] was “inactive” throughout. Besides, the Potency in [15] is 9.52 µM (active); in assay [9], 4.77 µM (active); in [12], 5.96 µM (active).
Take `COP(=O)(OC)O/C(C)=C/C(=O)N(C)C`: the Potency result in assay [1], in assay [3], in assay [4], in assay [6], in [19] and in assay [16] was “inactive” in each case. Further, the Potency result in assay [7], in assay [8], in assay [10], in assay [11], in assay [12] and in assay [20] was “inactive” in each case. For the same molecule, the Potency result in assay [13] and in [14] was “inactive” throughout.
`C=CCOC(=O)c1ccccc1N`: the Potency in assay [1] is 6.15 µM (active). Besides, the Potency entry in [2], in assay [3], in assay [4], in assay [5], in [6] and in [16] was “inactive” in each case. The Potency entry in assay [7], in assay [8], in assay [9], in assay [10], in assay [13] and in assay [14] was “inactive” throughout.
`O=C(N[C@H](c1ccccc1)[C@@H]1CN2CCC1CC2)c1c(Cl)ccc(C(F)(F)F)c1Cl`: the Potency result in [1], in assay [2], in assay [3], in assay [17], in assay [18] and in assay [4] was “inactive” throughout. For the same molecule, the Potency entry in assay [5], in assay [6], in assay [19], in assay [16], in assay [7] and in assay [9] was “inactive” throughout. The Potency entry in [12], in assay [20] and in assay [14] was “inactive” each time.

The record behind these values is PubChem BioAssay (Tox21).
